Experiment [1] can be described thus: antimalarial activity against Dd2 strain (AID 2302;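 active means growth inhibition above 50% at the single 2 µM test dose, taken to imply half-maximal potency below 2 µM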;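 further: 0% = DMSO untreated growth and 100% = chloroquine plus artemisinin killed control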). The note with it: P. falciparum Dd2 in RBCs, LDH growth readout, 72 h; at 2 µM; stronger effect = higher value.
A short description of experiment [2]: HepG2 cytotoxicity, primary screen, cytotoxicity control for P. falciparum antimalarial project, cell-based, ATP luminescence (AID 2303;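 active means inhibition above 50%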;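 further: 0% = DMSO wells and 100% = digitonin-killed cells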). Particulars: HepG2 viability, 24-48 h, at 10 µM, stronger effect = higher value.
The target of experiment [3] is L-lactate dehydrogenase (Plasmodium falciparum (isolate CDC / Honduras)) (UniProt Q27743). The experiment is described as follows: PfLDH activity inhibition – cell lysate, 3D7 strain, counter-screen for P. falciparum growth inhibition project (AID 2304).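 Further: 0% = vehicle and 100% = reference inhibitor.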 Particulars: P. falciparum 3D7 crude extract, LDH APAD/NBT absorbance; at 2 µM; stronger effect = higher value.
Chain of L-lactate dehydrogenase (Plasmodium falciparum (isolate CDC / Honduras)) (Q27743 whole entry, looked up): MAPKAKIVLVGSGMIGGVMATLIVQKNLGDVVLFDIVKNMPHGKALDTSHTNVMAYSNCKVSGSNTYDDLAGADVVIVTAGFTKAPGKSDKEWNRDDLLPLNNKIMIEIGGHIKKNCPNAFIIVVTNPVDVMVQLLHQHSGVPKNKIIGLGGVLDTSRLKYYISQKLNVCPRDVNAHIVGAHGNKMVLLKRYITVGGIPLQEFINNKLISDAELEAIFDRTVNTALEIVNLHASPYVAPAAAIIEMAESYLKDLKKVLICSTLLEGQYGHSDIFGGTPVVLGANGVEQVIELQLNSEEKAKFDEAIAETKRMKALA
The nature of experiment [4]: inhibition of 3D7 malaria parasite growth – strain 3D7 (AID 2306).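 Further: 0% = DMSO wells and 100% = chloroquine plus artemisinin control wells.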 The note with it: P. falciparum 3D7 erythrocytic growth, LDH absorbance, 72 h; at 2 µM; stronger effect = higher value.
In experiment [5] the target is Calcium-dependent protein kinase 1 (Plasmodium falciparum (isolate 3D7)) (UniProt P62344). The experiment is described as follows: PfCDPK1 kinase inhibitors, biochemical, TCAMS library (AID 1159585; cut-off not given, nearly all actives have IC50 up to about 0.98 µM;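 further: inhibitors leave more ATP so luminescence rises with inhibition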). Particulars: recombinant PfCDPK1, Kinase-Glo ATP depletion luminescence. (Kinase-Glo reads ATP consumption through a luciferase reaction.)
Chain of Calcium-dependent protein kinase 1 (Plasmodium falciparum (isolate 3D7)) (P62344 whole entry, looked up): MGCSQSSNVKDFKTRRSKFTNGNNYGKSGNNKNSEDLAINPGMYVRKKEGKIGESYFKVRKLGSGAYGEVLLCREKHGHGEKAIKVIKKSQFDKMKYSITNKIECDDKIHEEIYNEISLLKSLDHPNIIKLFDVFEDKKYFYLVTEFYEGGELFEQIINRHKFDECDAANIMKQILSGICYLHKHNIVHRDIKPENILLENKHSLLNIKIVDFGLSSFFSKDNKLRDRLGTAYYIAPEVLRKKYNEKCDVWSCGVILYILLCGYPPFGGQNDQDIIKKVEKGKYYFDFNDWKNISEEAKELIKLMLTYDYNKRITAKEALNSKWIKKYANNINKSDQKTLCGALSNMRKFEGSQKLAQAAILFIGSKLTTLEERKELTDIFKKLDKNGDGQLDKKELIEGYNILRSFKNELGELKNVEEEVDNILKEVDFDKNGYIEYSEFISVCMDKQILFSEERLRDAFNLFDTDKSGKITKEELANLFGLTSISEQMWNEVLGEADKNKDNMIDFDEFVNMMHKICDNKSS
The target of experiment [6] is Plasmodium falciparum protein kinase 6 (PK6, PF3D7_1337100) (UniProt Q8IDW1). The experiment is described as follows: PfPK6 kinase inhibitors, biochemical, TCAMS library (AID 1159586). The note with it: recombinant PfPK6, Kinase-Glo ATP depletion luminescence.
Chain of Plasmodium falciparum protein kinase 6 (PK6, PF3D7_1337100) (Q8IDW1 1-305): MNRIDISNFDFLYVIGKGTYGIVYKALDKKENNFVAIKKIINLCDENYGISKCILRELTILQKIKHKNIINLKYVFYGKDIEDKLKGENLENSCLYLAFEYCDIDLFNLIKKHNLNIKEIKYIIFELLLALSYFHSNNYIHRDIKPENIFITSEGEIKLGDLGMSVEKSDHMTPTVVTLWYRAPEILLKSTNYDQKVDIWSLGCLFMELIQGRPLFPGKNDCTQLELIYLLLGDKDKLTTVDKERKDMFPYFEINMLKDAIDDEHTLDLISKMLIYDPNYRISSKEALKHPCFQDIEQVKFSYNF
Experiment [7] addresses Protein kinase 7 (PK7), Plasmodium falciparum 3D7 (PF3D7_0213400) (UniProt Q7YTF7). The experiment is described as follows: inhibition of Plasmodium PK7 catalytic activity – biochemical, TCAMS antimalarial set, Kinase-Glo luminescence (AID 1159587). The note with it: recombinant PfPK7, Kinase-Glo ATP depletion luminescence.
Experiment [8] has as its target Calcium-dependent protein kinase 4 (Plasmodium falciparum (isolate 3D7)) (UniProt Q8IBS5). In words: PfCDPK4 kinase inhibitors, biochemical, TCAMS library (AID 1159588; cut-off not given, nearly all actives have IC50 up to about 0.91 µM). Particulars: recombinant PfCDPK4, Kinase-Glo ATP depletion luminescence.

Data on 21 molecules can be found in PubChem BioAssay.

Values without a mark were called inactive. For part of these data: Measured potencies and affinities stand elsewhere. Active and inactive are the calls of the source. Unless noted, how the calls were made is not given here.

Chain of Protein kinase 7 (PK7), Plasmodium falciparum 3D7 (PF3D7_0213400) (Q7YTF7 1-343): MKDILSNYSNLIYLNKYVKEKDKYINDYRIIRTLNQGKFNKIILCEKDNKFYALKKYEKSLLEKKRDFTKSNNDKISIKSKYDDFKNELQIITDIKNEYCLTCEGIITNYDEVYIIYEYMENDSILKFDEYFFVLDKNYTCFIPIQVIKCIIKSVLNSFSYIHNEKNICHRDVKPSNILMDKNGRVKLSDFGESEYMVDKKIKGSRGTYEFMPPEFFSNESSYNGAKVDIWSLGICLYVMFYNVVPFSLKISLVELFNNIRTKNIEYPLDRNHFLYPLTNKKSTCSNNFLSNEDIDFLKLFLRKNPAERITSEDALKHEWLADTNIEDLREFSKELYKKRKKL
Chain of Calcium-dependent protein kinase 4 (Plasmodium falciparum (isolate 3D7)) (Q8IBS5 whole entry, looked up): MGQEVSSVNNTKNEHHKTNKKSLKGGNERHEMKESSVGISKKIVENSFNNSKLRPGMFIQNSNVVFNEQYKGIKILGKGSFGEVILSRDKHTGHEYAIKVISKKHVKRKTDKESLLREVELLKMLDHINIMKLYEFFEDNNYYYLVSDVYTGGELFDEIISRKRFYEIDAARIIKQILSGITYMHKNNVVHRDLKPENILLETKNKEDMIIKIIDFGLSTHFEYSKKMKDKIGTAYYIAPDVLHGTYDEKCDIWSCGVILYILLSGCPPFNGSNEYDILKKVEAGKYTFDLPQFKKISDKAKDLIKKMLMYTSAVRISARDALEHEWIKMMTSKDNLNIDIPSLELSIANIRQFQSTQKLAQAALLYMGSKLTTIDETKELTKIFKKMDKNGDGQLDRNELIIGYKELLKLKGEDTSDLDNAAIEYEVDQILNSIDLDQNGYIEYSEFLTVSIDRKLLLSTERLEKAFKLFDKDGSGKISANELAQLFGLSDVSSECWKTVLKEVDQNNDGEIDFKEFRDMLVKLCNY

A word on the inhibition: it is the relative decrease from the control value, in per cent. With `CCNc1cc(C)nc(Nc2ccc(NC(=O)c3cccs3)cc2)n1`, the growth inhibition was 50% (active) in experiment [1] and 101% (active) in experiment [4]. Besides, the inhibition was 21% in experiment [2] and 0% in experiment [3]. Besides, the result in experiment [5], in experiment [6], in experiment [7] and in experiment [8] was inactive.
On to `Cc1ccc(S(=O)(=O)n2cc(-c3ccnc(N)c3)c3cc(Br)cnc32)cc1`, for which the values for the growth inhibition in experiment [1] and in experiment [4] were 31% and 98% (active), respectively. The inhibition in experiment [2] is 8%; in experiment [3] it was 1%. Also, the outcome in experiment [5], in experiment [6], in experiment [7] and in experiment [8] was inactive.
Take `Fc1ccc(Nc2ccnc3cc(-c4ccc(CN5CCOCC5)o4)ccc23)c(Cl)c1`: the growth inhibition was 100% (active) in experiment [1] and 101% (active) in experiment [4]. Besides, the results for the inhibition in experiment [2] and in experiment [3] were 42% and 5%, respectively. Moreover, the outcome in experiment [5], in experiment [6], in experiment [7] and in experiment [8] was inactive.
Consider `COC(=O)/C=C/c1ccc(CCC(C)NCC(O)c2cccc(Cl)c2)cc1` (stereo not drawn), for which the growth inhibition was 77% (active) in experiment [1] and 94% (active) in experiment [4]. Moreover, the inhibition in experiment [2] is 5%; in experiment [3] it was 4%. Also, the result in experiment [5], in experiment [6], in experiment [7] and in experiment [8] was inactive.
On to `CCN(CC)CCCC(C)Nc1c(-c2ccc(C)cc2)cnc2ccccc12` (stereo not drawn), for which the growth inhibition in experiment [1] is 65% (active); in experiment [4] it was 85% (active). Moreover, the inhibition in experiment [2] was 8%; in experiment [3], 1%. For the same molecule, the outcome in experiment [5], in experiment [6], in experiment [7] and in experiment [8] was inactive.
As for `COc1cc2nc(N3CCN(c4cc(C)ccc4C)CC3)nc(N)c2cc1OC`, the results for the growth inhibition in experiment [1] and in experiment [4] were 12% and 98% (active), respectively. The inhibition in experiment [2] was 66% (active); in experiment [3] it was 5%. Further, the outcome in experiment [5], in experiment [6], in experiment [7] and in experiment [8] was inactive.
In the case of `NC(N)=NN=CC(=O)Nc1ccc(Cl)cc1`, the values for the growth inhibition in experiment [1] and in experiment [4] were 2% and 101% (active), respectively. Moreover, the inhibition is 5% in experiment [2] and -1% in experiment [3]. Moreover, the result in experiment [5], in experiment [6], in experiment [7] and in experiment [8] was inactive.
Turning to `CC1CCCC(NC(=O)CCOc2ccccc2)C1` (stereo not drawn), the growth inhibition in experiment [1] was 32%; in experiment [4], 96% (active). The inhibition in experiment [2] is -14%; in experiment [3], -2%. Moreover, the result in experiment [5], in experiment [6], in experiment [7] and in experiment [8] was inactive.
With `COc1cc(OCCCCCCON2C(N)=NC(N)=NC2(C)C)cc(OC)c1OC`, the growth inhibition in experiment [1] is 93% (active); in experiment [4], 94% (active). Besides, the inhibition in experiment [2] is 41%; in experiment [3] it was -5%. Further, the result in experiment [5], in experiment [6], in experiment [7] and in experiment [8] was inactive.
As for `O=S(=O)(c1cccc2cccnc12)N1CCN(C2CCCCC2)CC1`, the growth inhibition in experiment [1] was 10%; in experiment [4], 96% (active). Besides, the inhibition in experiment [2] was 15%; in experiment [3], 1%. Besides, the outcome in experiment [5], in experiment [6], in experiment [7] and in experiment [8] was inactive.
Turning to `CCNc1cc(C(=O)N[C@@H](Cc2ccco2)[C@H](O)CNC2CCCCC2)cc(N2CCCCS2(=O)=O)c1`, the growth inhibition in experiment [1] is 57% (active); in experiment [4], 91% (active). Further, the inhibition is 14% in experiment [2] and 3% in experiment [3]. The outcome in experiment [5], in experiment [6], in experiment [7] and in experiment [8] was inactive.
As to `COc1ccc(CNCc2cccc(-c3cccc(-c4nc5c(C)cccc5[nH]4)c3)c2)cc1`, the growth inhibition was 60% (active) in experiment [1] and 102% (active) in experiment [4]. The inhibition was 31% in experiment [2] and -4% in experiment [3]. Also, the result in experiment [5], in experiment [6], in experiment [7] and in experiment [8] was inactive.
As to `Nc1c(Cl)cc(C(O)CNCCCCCOCCCc2ccc3ncccc3c2)cc1Cl` (stereo not drawn), the growth inhibition was 77% (active) in experiment [1] and 96% (active) in experiment [4]. Moreover, the inhibition in experiment [2] is 24%; in experiment [3], -8%. Moreover, the result in experiment [5], in experiment [6], in experiment [7] and in experiment [8] was inactive.
Consider `O=C(/C=C/c1ccc(Cl)c(Cl)c1)NC1CCC(CN2CCC(c3nc4ccc(O)cc4[nH]3)CC2)CC1` (stereo not drawn), for which the growth inhibition in experiment [1] is 84% (active); in experiment [4], 101% (active). Further, the inhibition in experiment [2] is 41%; in experiment [3], -6%. The outcome in experiment [5], in experiment [6], in experiment [7] and in experiment [8] was inactive.
Regarding `COc1cccc(CCNCCCCCCNCCc2ccc(Cl)cc2)c1`, the growth inhibition was 3% in experiment [1] and 100% (active) in experiment [4]. Besides, the values for the inhibition in experiment [2] and in experiment [3] were 32% and -1%, respectively. The result in experiment [5], in experiment [6], in experiment [7] and in experiment [8] was inactive.
Turning to `O=C(CCC1CCCCC1)NCCNc1cccc2ccccc12`, the growth inhibition in experiment [1] was 57% (active); in experiment [4], 90% (active). The values for the inhibition in experiment [2] and in experiment [3] were 7% and -1%, respectively. Moreover, the result in experiment [5], in experiment [6], in experiment [7] and in experiment [8] was inactive.
As to `Cc1cnc(Nc2cccc(CCN3CCOCC3)c2)nc1NC(C)C`, the growth inhibition was 76% (active) in experiment [1] and 97% (active) in experiment [4]. The inhibition was 53% (active) in experiment [2] and 1% in experiment [3]. Moreover, the result in experiment [5], in experiment [6], in experiment [7] and in experiment [8] was inactive.
For the molecule `CC(C)CN(c1nc(C(=O)NNC(=O)[C@H](CC2CC2)NC(=O)c2cc3cc(OCCN4CCCCC4)ccc3o2)cs1)C1CC1`, the figures for the growth inhibition in experiment [1] and in experiment [4] were 98% (active) and 97% (active), respectively. In addition, the figures for the inhibition in experiment [2] and in experiment [3] were 2% and -4%, respectively. Besides, the result in experiment [5], in experiment [6], in experiment [7] and in experiment [8] was inactive.
Take `O=C(Nc1ccc(Cl)cc1)c1ccc(CN2CCCN(CC3CCCCC3)CC2)cc1`: the growth inhibition in experiment [1] was 42%; in experiment [4], 92% (active). The inhibition in experiment [2] is 48%; in experiment [3], 0%. For the same molecule, the outcome in experiment [5], in experiment [6], in experiment [7] and in experiment [8] was inactive.
Turning to `O=C(NCCN1CCCCC1)N1CCCN(c2ncnc3cc(-c4ccccc4)sc23)CC1`, the values for the growth inhibition in experiment [1] and in experiment [4] were 80% (active) and 89% (active), respectively. Also, the inhibition in experiment [2] was 2%; in experiment [3], -1%. Further, the result in experiment [5], in experiment [6], in experiment [7] and in experiment [8] was inactive.
`Cc1ccc(NC(=O)c2c(C)noc2-c2snnc2C)cc1`: the results for the growth inhibition in experiment [1] and in experiment [4] were 71% (active) and 92% (active), respectively. Moreover, the inhibition was 1% in experiment [2] and 3% in experiment [3]. For the same molecule, the result in experiment [5], in experiment [6], in experiment [7] and in experiment [8] was inactive.
